Experimental findings from PubChem BioAssay (EPA / NIEHS) are described below.

Each structure is given as a SMILES string. Activity calls are given as the source filed them. Rule for the calls: active = hit-call score of the fitted dose curve at least 0.9, where 1 is the maximum; inactive = score below 0.9.

In general, AC50 refers to the concentration at which the activity in the assay is half-maximal.

Assay [1] is described as follows: ATG_CRE_CIS: Attagene CIS-FACTORIAL HepG2 Assay for human cAMP Responsive Element (CRE) binding protein 3 (AID 2282926). Conditions: HepG2 CRE cis-reporter, Attagene multiplexed mRNA; actives raise or lower the signal. A digest of the protocol: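 Liver-derived HepG2, transfected with a CRE-containing reporter panel, exposed 24 h; transcript levels sized and quantified by capillary electrophoresis of labelled amplicons; signal changes either way referenced to vehicle.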

Assay [2] concerns the target CCAAT/enhancer-binding protein beta (Homo sapiens) (UniProt P17676). Kind of assay: ATG_C_EBP_CIS: Attagene CIS-FACTORIAL HepG2 Assay for human CCAAT/Enhancer Binding Protein (C/EBP) beta (AID 2282927). Conditions: HepG2 Attagene cis-factorial transcription factor reporter; actives raise or lower the signal. A digest of the protocol: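 Following a 24 h incubation with test chemical, transfected HepG2 cells yielded RNA whose reporter transcripts were quantified by RT-PCR and fluorescent capillary electrophoresis, with DMSO serving as baseline for bidirectional fitting.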

The target of assay [3] is Aryl hydrocarbon receptor (Homo sapiens) (UniProt P35869). Put plainly: ATG_Ahr_CIS: Attagene CIS-FACTORIAL HepG2 Assay for human Aryl Hydrocarbon Receptor (Ahr) (AID 2282930). As to conditions: HepG2 AhR cis-factorial reporter transcription; actives raise or lower the signal. Put shortly:
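Values derive from bidirectional fitting against DMSO negative control. Underlying signal: cis-element reporter mRNA in transiently transfected HepG2, harvested 24 h post-dose and measured by RT-PCR plus capillary electrophoresis.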

A short description of assay [4]: ATG_AP_1_CIS: Attagene CIS-FACTORIAL HepG2 Assay for human Activator Protein 1 (AP-1) (AID 2282931). Conditions: HepG2 Attagene cis-factorial AP-1 reporter mRNA; actives raise or lower the signal. A digest of the protocol: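 After 24 h incubation with test chemical, RNA from transfected HepG2 cells was reverse-transcribed, amplified, fluorescently labelled and digested before capillary electrophoresis. Reporters were driven by cis-regulatory promoters; activity fitted bidirectionally versus DMSO.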

Assay [5] in a line: ATG_BRE_CIS: Attagene CIS-FACTORIAL HepG2 Assay for human Bone Morphogenetic Protein (BMP) Response Element (BRE) (AID 2282933). As to conditions: HepG2 BMP response element reporter, Attagene transcription factor profiling; actives raise or lower the signal. A digest of the protocol:
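HepG2 cells transiently transfected with CIS reporter units (endogenous TF activity, BMP response element), dosed 24 h. Reporter mRNA quantified by RT-PCR, fluorescent labelling and capillary electrophoresis; bidirectional fit vs DMSO baseline.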

Assay [6] can be described thus: ATG_E_Box_CIS: Attagene CIS-FACTORIAL HepG2 Assay for human Enhancer Box (E-box) (AID 2282936). As to conditions: HepG2 E-box cis-reporter transcription, actives raise or lower the signal. Put shortly:
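Endogenous transcription factor activity was sensed in human HepG2 liver cells through transfected cis-promoter reporter units. After 24 h of dosing, total RNA was reverse-transcribed and reporter cDNA resolved by capillary electrophoresis.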

Assay [7] can be described thus: ATG_GLI_CIS: Attagene CIS-FACTORIAL HepG2 Assay for human Zinc Finger Protein GLI1 (AID 2282945). Conditions: HepG2, Attagene cis-factorial reporter mRNA, GLI element; actives raise or lower the signal. Put shortly:
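HepG2 cells transiently transfected with cis-promoter multiplexed reporter units report endogenous transcription factor activity. After 24 h chemical exposure, reporter mRNA was quantified by RT-PCR, 6-FAM labelling, HpaI digestion and capillary electrophoresis, with bidirectional fitting against DMSO.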

A short description of assay [8]: ATG_M_06_CIS: Attagene CIS-FACTORIAL HepG2 Assay for M06 Transcription Factor (Internal Marker) (AID 2282950). Conditions: HepG2 Attagene CIS-FACTORIAL M06 internal marker reporter; actives raise or lower the signal. Put shortly: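 Internal background marker within multiplexed cis-reporter HepG2 system. Cells transiently transfected, dosed 24 h; reporter mRNA measured by RT-PCR, HpaI digestion and capillary electrophoresis. Bidirectional fit relative to DMSO.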

Assay [9] has as its target Hypoxia-inducible factor 1-alpha (Homo sapiens) (UniProt Q16665). Put plainly: ATG_HIF1a_CIS: Attagene CIS-FACTORIAL HepG2 Assay for human Hypoxia Inducible Factor 1 (HIF1A) (AID 2282951). Conditions: HepG2 Attagene cis-factorial HIF1a reporter transcription; actives raise or lower the signal. A digest of the protocol: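 Endogenous-TF cis reporter readout, human HepG2 cells, 24 h incubation; mRNA detected via RT-PCR and capillary electrophoresis fluorescence; DMSO-normalised bidirectional fitting.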

For assay [10], the target named is Hepatocyte nuclear factor 6 (Homo sapiens) (UniProt Q9UBC0). Kind of assay: ATG_HNF6_CIS: Attagene CIS-FACTORIAL HepG2 Assay for human Hepatocyte Nuclear Factor 6 (HNF6) (AID 2282952). Conditions: HepG2 Attagene cis-factorial HNF6 reporter transcription; actives raise or lower the signal. Put shortly: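 Twenty-four-hour chemical treatment of reporter-transfected HepG2 cells precedes RNA isolation, DNase-treated reverse transcription and PCR of reporter sequences. Labelled fragments are sized by capillary electrophoresis and fitted bidirectionally versus DMSO.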

The target in assay [11] is Heat shock factor protein 1 (Homo sapiens) (UniProt Q00613). Kind of assay: ATG_HSE_CIS: Attagene CIS-FACTORIAL HepG2 Assay for human Heat Shock Transcription Factor 1 (HSE) (AID 2282953). Conditions: HepG2 HSE cis-reporter, Attagene RNA transcription; actives raise or lower the signal. A digest of the protocol: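 HepG2 cells transfected with cis-promoter reporter units sensing endogenous transcription factor activity; reporter mRNA quantified 24 h post-dose by RT-PCR and capillary electrophoresis of 6-FAM-labelled products. Bidirectional fitting against DMSO.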

A short description of assay [12]: ATG_TA_CIS: Attagene CIS-FACTORIAL HepG2 Assay for human TA Basal Promoter (AID 2282964). As to conditions: HepG2 Attagene CIS-factorial TA basal promoter reporter; actives raise or lower the signal. A digest of the protocol:
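HepG2 cells transiently transfected with multiple reporter units under cis promoter elements, reporting endogenous transcription factor activity; this endpoint tracks the TA basal promoter as background control. Reporter mRNA after 24 h dosing measured by RT-PCR/capillary electrophoresis; bidirectional fits versus DMSO.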

Assay [13] concerns the target X-box-binding protein 1 (Homo sapiens) (UniProt P17861). Put plainly: ATG_Xbp1_CIS: Attagene CIS-FACTORIAL HepG2 Assay for human X-box Binding Protein 1 (XBP1) (AID 2282972). Conditions: HepG2 XBP1 cis-element reporter, Attagene multiplex; actives raise or lower the signal. A digest of the protocol:
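Changes in reporter transcript abundance, read by RT-PCR and capillary electrophoresis, reflect endogenous transcription factor activity. Transfected HepG2 cells received compound for 24 hours; DMSO defined baseline for bidirectional analysis.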

Assay [14] addresses Nuclear respiratory factor 1 (Homo sapiens) (UniProt Q16656). Kind of assay: ATG_NRF1_CIS: Attagene CIS-FACTORIAL HepG2 Assay for human Nuclear Respiratory Factor 1 (NRF1) Orphan Gene (AID 2282987). As to conditions: HepG2 NRF1 cis-element reporter, Attagene multiplex; actives raise or lower the signal. A digest of the protocol:
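Endogenous factor activity was captured via cis-element-driven reporter transcripts in HepG2 cells. Following 24 h chemical treatment, transcripts were quantified by RT-PCR and capillary electrophoresis.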

Assay [15] deals with Myc proto-oncogene protein (Homo sapiens) (UniProt P01106). Kind of assay: ATG_Myc_CIS: Attagene CIS-FACTORIAL HepG2 Assay for human Myelocytomatosis (Myc) Proto-Oncogene Transcription Factor (AID 2282990). Conditions: HepG2, Attagene cis-reporter transcription factor activity; actives raise or lower the signal. Put shortly:
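Multiplexed cis-reporter transcription in HepG2 cells after 24 h chemical treatment. Reporter mRNA measured by RT-PCR and capillary electrophoresis fluorescence; activity fitted bidirectionally against DMSO control.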

The nature of assay [16]: ATG_NRF2_ARE_CIS: Attagene CIS-FACTORIAL HepG2 Assay for human Nuclear Factor Erythroid 2 Related Factor 2 (NFR2) response to Antioxidant Response Elements (ARE) (AID 2282992). Conditions: HepG2 Attagene ARE/NRF2 reporter, transcription factor activity; actives raise or lower the signal. A digest of the protocol:
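Using transiently transfected HepG2 cells exposed for 24 h, reporter mRNA levels were determined by RT-PCR with fluorescent primer extension and capillary electrophoresis, analysed for gain or loss of signal against DMSO.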

Assay [17] can be described thus: ATG_Oct_MLP_CIS: Attagene CIS-FACTORIAL HepG2 Assay for human Octamer-Binding Transcription Factor (Oct) (AID 2282993). As to conditions: HepG2 Attagene cis-factorial Oct reporter, mRNA; actives raise or lower the signal. Put shortly:
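HepG2 cells transiently transfected with cis-element-driven reporter transcription units (endogenous TF activity); 24 h compound exposure. Reporter mRNA quantified by RT-PCR, 6-FAM labelling, HpaI digestion and capillary electrophoresis; bidirectional fit versus DMSO baseline.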

Assay [18] is described as follows: ATG_VDRE_CIS: Attagene CIS-FACTORIAL HepG2 Assay for human Vitamin D Receptor Element (VDRE) (AID 2282968). Conditions: HepG2 VDRE cis-reporter transcription, actives raise or lower the signal. Put shortly:
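Steps: transfect HepG2 with multiple reporter transcription units; dose chemicals 24 h; isolate RNA; RT-PCR; label with 6-FAM primer extension; HpaI digest; capillary electrophoresis. Curves fitted both directions against DMSO.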

The target in assay [19] is Cellular tumor antigen p53 (Homo sapiens) (UniProt P04637). Kind of assay: ATG_p53_CIS: Attagene CIS-FACTORIAL HepG2 Assay for human p53 Transcription Factor (AID 2282994). Conditions: HepG2 p53 cis-element reporter, Attagene mRNA; actives raise or lower the signal. Put shortly:
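In HepG2 cells, reporter transcription units under cis-regulatory promoters were transiently introduced. Following 24 h treatment, RNA was processed to labelled, digested cDNA fragments read by capillary electrophoresis; fitting was bidirectional versus DMSO.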

Assay [20] is described as follows: ATG_M_19_CIS: Attagene CIS-FACTORIAL HepG2 Assay for M19 Transcription Factor (Internal Marker) (AID 2282939). Conditions: HepG2 Attagene CIS-FACTORIAL M19 internal marker reporter; actives raise or lower the signal. A digest of the protocol:
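HepG2 cells transiently transfected with cis-regulated multiplexed reporter units, dosed 24 h. Reporter mRNA quantified by RT-PCR and capillary electrophoresis; internal background marker fitted bidirectionally versus DMSO.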

Chain of Hepatocyte nuclear factor 6 (Homo sapiens) (Q9UBC0 whole entry, looked up, the tested form may be a part): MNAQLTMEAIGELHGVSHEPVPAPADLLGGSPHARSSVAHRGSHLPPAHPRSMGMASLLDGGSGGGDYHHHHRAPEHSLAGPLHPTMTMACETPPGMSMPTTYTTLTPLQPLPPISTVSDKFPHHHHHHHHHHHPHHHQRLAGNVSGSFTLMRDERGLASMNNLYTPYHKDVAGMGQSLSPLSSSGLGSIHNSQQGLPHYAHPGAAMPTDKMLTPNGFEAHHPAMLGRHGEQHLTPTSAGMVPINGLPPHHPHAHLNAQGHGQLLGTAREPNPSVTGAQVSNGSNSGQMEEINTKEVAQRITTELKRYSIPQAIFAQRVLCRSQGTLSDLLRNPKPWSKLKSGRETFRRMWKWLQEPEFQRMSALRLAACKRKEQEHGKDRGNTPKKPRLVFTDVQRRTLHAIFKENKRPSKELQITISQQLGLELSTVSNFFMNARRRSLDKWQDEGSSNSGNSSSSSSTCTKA
Chain of Nuclear respiratory factor 1 (Homo sapiens) (Q16656 whole entry, looked up): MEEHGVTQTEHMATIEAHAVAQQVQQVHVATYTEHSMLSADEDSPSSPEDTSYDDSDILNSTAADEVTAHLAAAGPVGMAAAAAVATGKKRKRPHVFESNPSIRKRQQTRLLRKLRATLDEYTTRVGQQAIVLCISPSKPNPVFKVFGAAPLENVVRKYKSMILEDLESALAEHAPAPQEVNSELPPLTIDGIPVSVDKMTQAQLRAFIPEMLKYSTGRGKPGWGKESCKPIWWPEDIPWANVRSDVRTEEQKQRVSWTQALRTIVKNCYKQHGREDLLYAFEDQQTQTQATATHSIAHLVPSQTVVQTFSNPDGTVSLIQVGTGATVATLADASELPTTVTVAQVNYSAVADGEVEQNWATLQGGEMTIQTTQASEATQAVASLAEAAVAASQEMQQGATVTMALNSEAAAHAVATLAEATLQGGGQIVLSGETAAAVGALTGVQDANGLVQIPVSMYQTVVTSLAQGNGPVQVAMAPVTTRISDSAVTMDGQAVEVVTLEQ
Chain of Aryl hydrocarbon receptor (Homo sapiens) (P35869 whole entry, looked up): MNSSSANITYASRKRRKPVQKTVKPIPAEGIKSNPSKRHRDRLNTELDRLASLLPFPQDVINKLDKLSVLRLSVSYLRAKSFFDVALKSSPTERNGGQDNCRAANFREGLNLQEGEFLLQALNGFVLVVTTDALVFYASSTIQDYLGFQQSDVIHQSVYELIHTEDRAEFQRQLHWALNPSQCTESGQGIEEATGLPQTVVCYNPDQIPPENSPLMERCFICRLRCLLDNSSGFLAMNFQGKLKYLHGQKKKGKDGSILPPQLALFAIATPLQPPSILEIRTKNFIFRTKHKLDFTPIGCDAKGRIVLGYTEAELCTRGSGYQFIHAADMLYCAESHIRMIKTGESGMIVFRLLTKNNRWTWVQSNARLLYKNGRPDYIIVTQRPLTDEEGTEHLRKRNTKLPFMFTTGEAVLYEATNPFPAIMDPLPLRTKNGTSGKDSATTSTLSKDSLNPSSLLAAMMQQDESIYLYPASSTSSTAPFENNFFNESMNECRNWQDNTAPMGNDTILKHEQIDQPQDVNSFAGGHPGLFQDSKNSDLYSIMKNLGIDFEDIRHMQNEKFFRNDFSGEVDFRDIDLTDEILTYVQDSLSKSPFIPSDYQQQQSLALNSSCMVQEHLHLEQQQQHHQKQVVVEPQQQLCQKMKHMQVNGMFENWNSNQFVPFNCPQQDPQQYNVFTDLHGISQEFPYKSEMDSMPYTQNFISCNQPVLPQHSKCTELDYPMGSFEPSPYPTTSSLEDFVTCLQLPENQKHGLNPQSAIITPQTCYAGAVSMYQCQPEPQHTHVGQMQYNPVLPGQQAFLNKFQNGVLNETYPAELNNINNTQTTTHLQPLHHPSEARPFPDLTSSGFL
Chain of Myc proto-oncogene protein (Homo sapiens) (P01106 whole entry, looked up): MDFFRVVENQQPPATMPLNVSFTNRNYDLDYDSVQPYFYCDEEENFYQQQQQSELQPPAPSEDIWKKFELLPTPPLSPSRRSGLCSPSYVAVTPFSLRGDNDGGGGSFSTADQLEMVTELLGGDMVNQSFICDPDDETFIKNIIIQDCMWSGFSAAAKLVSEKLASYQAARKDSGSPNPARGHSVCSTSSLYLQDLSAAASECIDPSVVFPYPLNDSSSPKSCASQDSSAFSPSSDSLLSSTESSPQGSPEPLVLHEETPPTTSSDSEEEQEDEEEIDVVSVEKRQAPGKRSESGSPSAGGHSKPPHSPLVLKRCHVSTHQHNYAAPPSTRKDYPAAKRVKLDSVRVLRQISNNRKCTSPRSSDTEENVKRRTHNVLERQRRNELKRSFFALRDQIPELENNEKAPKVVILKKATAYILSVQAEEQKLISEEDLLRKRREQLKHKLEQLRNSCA
Chain of Hypoxia-inducible factor 1-alpha (Homo sapiens) (Q16665 whole entry, looked up): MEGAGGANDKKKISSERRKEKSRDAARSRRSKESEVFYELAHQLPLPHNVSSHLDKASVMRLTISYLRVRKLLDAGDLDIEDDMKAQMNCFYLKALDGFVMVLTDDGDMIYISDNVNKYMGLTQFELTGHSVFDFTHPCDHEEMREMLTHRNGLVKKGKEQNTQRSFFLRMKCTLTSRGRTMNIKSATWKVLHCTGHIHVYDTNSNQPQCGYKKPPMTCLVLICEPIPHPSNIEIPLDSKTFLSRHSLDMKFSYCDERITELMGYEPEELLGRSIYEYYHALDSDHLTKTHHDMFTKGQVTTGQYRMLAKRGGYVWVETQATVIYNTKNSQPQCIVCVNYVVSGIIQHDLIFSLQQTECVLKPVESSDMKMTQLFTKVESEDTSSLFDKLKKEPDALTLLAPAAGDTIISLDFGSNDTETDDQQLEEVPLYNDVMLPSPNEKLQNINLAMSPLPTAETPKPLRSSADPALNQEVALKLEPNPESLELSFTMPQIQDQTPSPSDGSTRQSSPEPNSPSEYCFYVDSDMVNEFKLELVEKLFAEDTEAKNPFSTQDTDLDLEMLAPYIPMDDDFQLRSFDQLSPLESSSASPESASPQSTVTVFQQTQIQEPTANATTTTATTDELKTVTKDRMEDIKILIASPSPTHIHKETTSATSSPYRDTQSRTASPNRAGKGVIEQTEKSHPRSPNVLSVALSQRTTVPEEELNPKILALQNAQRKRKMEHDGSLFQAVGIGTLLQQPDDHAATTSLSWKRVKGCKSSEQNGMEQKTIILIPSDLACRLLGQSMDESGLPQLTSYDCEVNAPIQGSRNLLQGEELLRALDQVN
Chain of X-box-binding protein 1 (Homo sapiens) (P17861 whole entry, looked up): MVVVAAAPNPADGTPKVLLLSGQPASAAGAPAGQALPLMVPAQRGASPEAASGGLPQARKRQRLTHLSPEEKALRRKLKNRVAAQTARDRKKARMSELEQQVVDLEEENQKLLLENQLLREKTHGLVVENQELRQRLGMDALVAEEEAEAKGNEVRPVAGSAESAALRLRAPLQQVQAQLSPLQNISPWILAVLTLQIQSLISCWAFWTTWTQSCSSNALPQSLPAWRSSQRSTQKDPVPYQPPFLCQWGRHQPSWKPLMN
Chain of Heat shock factor protein 1 (Homo sapiens) (Q00613 whole entry, looked up): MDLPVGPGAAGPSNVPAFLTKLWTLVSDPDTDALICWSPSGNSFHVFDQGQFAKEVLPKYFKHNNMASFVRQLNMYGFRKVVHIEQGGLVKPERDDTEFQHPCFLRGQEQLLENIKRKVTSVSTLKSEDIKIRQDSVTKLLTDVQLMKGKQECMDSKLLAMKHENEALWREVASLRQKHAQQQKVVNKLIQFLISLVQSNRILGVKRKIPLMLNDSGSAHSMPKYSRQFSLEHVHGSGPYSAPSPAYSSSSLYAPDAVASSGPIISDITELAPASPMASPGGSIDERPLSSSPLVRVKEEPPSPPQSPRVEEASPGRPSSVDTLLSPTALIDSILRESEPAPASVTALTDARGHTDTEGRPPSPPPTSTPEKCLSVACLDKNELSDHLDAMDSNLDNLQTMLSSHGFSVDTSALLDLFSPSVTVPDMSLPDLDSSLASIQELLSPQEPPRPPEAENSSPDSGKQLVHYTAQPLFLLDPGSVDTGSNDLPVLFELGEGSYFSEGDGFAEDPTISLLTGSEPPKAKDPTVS
Chain of CCAAT/enhancer-binding protein beta (Homo sapiens) (P17676 whole entry, looked up): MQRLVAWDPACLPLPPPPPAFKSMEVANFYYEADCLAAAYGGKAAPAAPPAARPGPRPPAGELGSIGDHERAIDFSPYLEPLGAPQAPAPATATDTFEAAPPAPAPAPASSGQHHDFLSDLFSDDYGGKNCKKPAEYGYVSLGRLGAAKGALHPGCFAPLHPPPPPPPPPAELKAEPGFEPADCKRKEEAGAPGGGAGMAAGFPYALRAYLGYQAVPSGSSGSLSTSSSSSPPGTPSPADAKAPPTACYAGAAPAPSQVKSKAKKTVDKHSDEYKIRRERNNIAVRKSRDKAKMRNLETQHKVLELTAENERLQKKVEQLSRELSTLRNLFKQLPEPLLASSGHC
Chain of Cellular tumor antigen p53 (Homo sapiens) (P04637 whole entry, looked up, the tested form may be a part): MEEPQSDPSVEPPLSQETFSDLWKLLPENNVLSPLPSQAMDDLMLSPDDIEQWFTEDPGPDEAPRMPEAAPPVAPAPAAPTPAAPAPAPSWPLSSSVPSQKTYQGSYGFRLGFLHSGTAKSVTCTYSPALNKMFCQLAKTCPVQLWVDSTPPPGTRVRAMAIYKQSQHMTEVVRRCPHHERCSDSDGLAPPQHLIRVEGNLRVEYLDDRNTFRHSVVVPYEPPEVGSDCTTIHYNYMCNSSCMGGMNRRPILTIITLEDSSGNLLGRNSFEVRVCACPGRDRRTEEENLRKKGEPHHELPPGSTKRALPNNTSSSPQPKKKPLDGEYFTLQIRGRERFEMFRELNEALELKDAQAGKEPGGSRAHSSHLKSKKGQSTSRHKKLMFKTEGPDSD

With `O=S(=O)(O)O`, the compound was called inactive in assay [1], in assay [2], in [3], in [4], in assay [5] and in assay [6]. In addition, the result in assay [7], in assay [8], in [9], in assay [10], in assay [11] and in [12] was inactive. Moreover, the compound was called inactive in assay [13], in assay [14], in assay [15], in assay [16] and in assay [17].

Take `CC[N+](=O)[O-]`: the compound was classed as inactive in [1], in assay [2], in assay [3], in assay [4], in [5] and in assay [6]. In addition, the call in assay [7], in assay [8], in assay [9], in [10], in assay [11] and in assay [12] was inactive. Further, the compound was called inactive in [18], in assay [13], in assay [14], in assay [15], in [16] and in [17]. Moreover, the result in assay [19] was inactive.

As for `CCCCCc1cc(O)cc(O)c1`, the compound was classed as inactive in assay [1], in [2], in assay [3], in assay [4], in assay [5] and in [20]. The compound was called inactive in assay [10], in [11], in assay [14], in assay [15] and in [19]. Moreover, the AC50 in assay [6] was 36.9 µM (active); in [9], 100 µM (active); in [12] it was 149 µM (active); in assay [18], 16 µM (active); in assay [13], 51.7 µM (active); in assay [16], 43.5 µM (active). For the same compound, the half-maximal activity concentration (AC50) in [17] was 60.8 µM (active).

As for `COc1ncc(F)c2nc(S(=O)(=O)Nc3c(F)cccc3F)nn12`, the call in assay [1], in assay [2], in [3], in assay [4], in [5] and in assay [6] was inactive. Moreover, the result in assay [20], in assay [7], in assay [9], in [10], in assay [11] and in assay [12] was inactive. Further, the result in assay [13], in [14], in [15], in assay [16] and in [17] was inactive.
